Shown are actives, neighbours in structure and some others; about 5.1% of the full set was active somewhere.
NR3A LBD binder: NR3A (human) ligand-binding domain modulation; NR3A LBD differential scanning fluorimetry, Tm shift; 0% = protein alone, 100% = glycine-bound protein; Tm shift relative to glycine control, % at 25 µM; hit rate 2.5% among 340,000; AID 1259313;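 active = melting temperature shift of at least 10% of the positive control shift, at one fixed dose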
CRFBP-R2 agonist: CRF-BP/CRF-R2 complex agonism. hit rate 0.46% among 350,000. activation, % at 13.2 µM. AID 588473. HEK293 CRF-R2/CRF-BP, calcium dye fluorescence (FLIPR); percent of saturating CRF peptide response;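 active = activation of at least 50%, plus an integration ratio under a set limit after plate pattern correction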;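 note: plate controls were neutral control wells without compound for no effect and CRF at EC100 for full effect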
ANO1 block: inhibitors of mouse TMEM16A calcium-activated chloride channel | normalized B-score (activity score, 25-100; higher = stronger inhibition) at 10 µM | hit rate 1.2% among 310,000 | AID 588511 | HEK293 TMEM16A/YFP iodide influx fluorescence, ionomycin | Q8BHY3;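 active = ratio plate-corrected score three or more library SD toward inhibition, starting fluorescence score within five deviations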;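 note: score derived from kinetic fluorescence span divided by baseline fluorescence per well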
Target sequence (Q8BHY3 whole entry, looked up): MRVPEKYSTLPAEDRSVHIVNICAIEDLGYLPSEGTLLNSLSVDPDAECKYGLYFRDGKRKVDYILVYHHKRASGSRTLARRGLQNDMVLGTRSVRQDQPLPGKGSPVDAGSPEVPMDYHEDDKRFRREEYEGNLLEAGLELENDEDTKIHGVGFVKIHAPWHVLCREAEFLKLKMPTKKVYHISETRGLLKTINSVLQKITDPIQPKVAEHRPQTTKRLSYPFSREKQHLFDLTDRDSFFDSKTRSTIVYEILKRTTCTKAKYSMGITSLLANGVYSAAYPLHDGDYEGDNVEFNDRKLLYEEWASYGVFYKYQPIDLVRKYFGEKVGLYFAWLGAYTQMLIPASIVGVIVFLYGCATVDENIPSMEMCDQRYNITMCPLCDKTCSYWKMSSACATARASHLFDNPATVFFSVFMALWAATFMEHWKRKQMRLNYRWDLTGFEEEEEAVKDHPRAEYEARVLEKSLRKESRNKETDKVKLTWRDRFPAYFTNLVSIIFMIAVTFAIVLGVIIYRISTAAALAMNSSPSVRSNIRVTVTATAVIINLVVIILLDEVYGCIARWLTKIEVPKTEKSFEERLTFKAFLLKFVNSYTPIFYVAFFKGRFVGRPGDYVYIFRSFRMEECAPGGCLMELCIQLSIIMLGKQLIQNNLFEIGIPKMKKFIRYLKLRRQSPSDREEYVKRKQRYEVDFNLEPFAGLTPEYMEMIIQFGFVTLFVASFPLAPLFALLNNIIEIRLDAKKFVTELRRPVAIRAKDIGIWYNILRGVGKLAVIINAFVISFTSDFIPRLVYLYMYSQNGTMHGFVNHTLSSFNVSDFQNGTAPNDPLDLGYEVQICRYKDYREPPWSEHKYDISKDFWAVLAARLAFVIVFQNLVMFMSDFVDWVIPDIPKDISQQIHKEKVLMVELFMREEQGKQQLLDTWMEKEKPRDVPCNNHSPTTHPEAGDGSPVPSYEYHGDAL
ANO1 activ: activators or potentiators of mouse TMEM16A chloride channel | Q8BHY3 | HEK293 TMEM16A/YFP-H148Q/I152L, iodide quench fluorescence; active compounds read low | B-score at 10 µM | hit rate 0.3% among 340,000;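 active = fluorescence-ratio B-score plate-corrected deviation score at least 3 library SD below zero, with starting fluorescence score within 5 deviations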;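 note: channel opened by trigger with iodide after compound preincubation; score built on the fluorescence ratio of max minus min over baseline; more negative score means more quench and so TMEM16A activation or potentiation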
MPTP block: permeability transition pore inhibition | isolated mouse mitochondria, Ca2+ swelling absorbance, 30 min | inhibition, % at 10 µM | hit rate 1.4% among 360,000 | AID 602449;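 active = inhibition of 50% or more, scaled per plate between neutral and stimulator controls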;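 note: 0% = DMSO wells given calcium and 100% = 1 mM EGTA wells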
CRFBP-R2 block: CRF-BP/CRF-R2 complex antagonism | HEK293 CRF-R2/CRF-BP, CRF-induced calcium fluorescence | inhibition, % at 11.8 µM | hit rate 0.59% among 350,000 | AID 588475;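 active = inhibition of the ligand-induced calcium signal above about 50% at the single tested concentration, limit read from the data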
Rh123 counter: Rhodamine 123 counter-screen of mitochondrial pore hits; isolated mitochondria, membrane potential, Rhodamine 123 fluorescence; inhibition, % at 10 µM; shares compounds with MPTP block; AID 624504; hit rate 78% among 5,000; in the data active = inhibition above about 22%;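 note: 0% = DMSO vehicle and 100% = positive control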
MPTP swell DR: dose response confirmation of mitochondrial permeability transition pore inhibitors. shares compounds with MPTP block. AID 651561. hit rate 58% among 780. isolated mitochondria swelling, absorbance. IC50, µM; in the data active = IC50 below about 20 µM
MPTP cs DR: active in counter-screen for permeability transition pore inhibitors; IC50, µM; hit rate 49% among 780; isolated mitochondria counterscreen, fluorescence read-out; AID 651564; shares compounds with MPTP block; in the data active = IC50 below about 80 µM
* = called active by the depositor; i = inactive; / = no result shown.

SMILES	NR3A LBD binder	CRFBP-R2 agonist	ANO1 block	ANO1 activ	MPTP block	CRFBP-R2 block	Rh123 counter	others
CCn1cnc2cc(NCc3ccc(OC)cc3)ccc21	0	1	i	i	0	-41	/
CCc1ccc(NC(=O)c2ccc(F)c(S(=O)(=O)NCC3COc4ccccc4O3)c2)cc1 (stereo unspecified)	16*	5	i	i	84*	-4	78*
CC(=O)c1cc(C(=O)N2CCCC(C(=O)c3ccc(Cl)cc3)C2)cs1 (stereo unspecified)	-1	-2	i	i	-1	12	/
NCCCC[C@H]1CN=C(N)N1CCCCC1CCCCC1	-1	-2	i	i	74*	4	-9	MPTP swell DR=i;MPTP cs DR=>80
COC(=O)c1c(NC(=O)c2ccccc2)sc2c1CC(C)(C)NC2(C)C	-2	5	i	i	73*	-2	-5	MPTP swell DR=18*;MPTP cs DR=>80
O=C(NCCN1C(=O)S/C(=C\c2ccc(Cl)c(Cl)c2)C1=O)C1COc2ccccc2O1 (stereo unspecified)	1	1	i	i	99*	-6	92*
O=C(Nc1ccccc1)Nc1cccc(Cl)c1	29*	14	i	i	96*	17	87*
O=S1(=O)CC(N2CCCCC2)CN1Cc1cn(Cc2cccc(Cl)c2)nn1 (stereo unspecified)	/	/	/	/	0	/	/
O=C(CSc1nc2ccc(Cl)cc2[nH]1)c1ccc2c(c1)OCO2	-16	-1	i	i	1	15	/
CC(/C=C/c1cccc([N+](=O)[O-])c1)=N/NC(=O)c1cccnc1	0	-1	i	i	0	-18	/
C=CCn1c(N)c(C(=O)OCCC)c2nc3ccccc3nc21	-3	0	i	i	-9	9	/
O=C(OCCOc1cccc(Cl)c1)c1cc(S(=O)(=O)N2CCOCC2)ccc1F	1	1	i	i	-2	9	/
CCCCCCCCCn1c2c(c(=N)c3c1CCC3)CCCC2	-21	14	/	i	104*	-102	101*
O=[N+]([O-])c1cc(/C=N/N/C(=N/c2ccccn2)c2ccccn2)ccc1O	-5	66*	i	i	78*	64*	8
CC[C@@H](C)[C@H](NC(=O)OC(C)(C)C)c1nnc(S(=O)(=O)Cc2cc(C)ccc2C)o1	2	12	i	i	27	28	/
O=C1CS/C(=N/N=C2C3CC4CC(C3)CC2C4)N1	-11	0	i	i	1	18	/
CC1CC(C)(C)N(C(=O)CN2C(=O)CCC2=O)c2ccccc21 (stereo unspecified)	-2	0	i	i	-2	-15	/
C/C(=N/Nc1ccc([N+](=O)[O-])cc1)c1ccc(C)cc1C	24*	1	i	i	65*	-36	60*
COCCCNCCCOc1ccc(Cl)cc1C(C)(C)C	-4	0	i	i	82*	-5	-15	MPTP swell DR=6*;MPTP cs DR=>80
COC(=O)c1ccc(CNC(=O)[C@@H]2CCCN2S(=O)(=O)c2ccccc2F)cc1	0	2	/	i	2	-6	/
O=C1NCCN1CCNc1nc(NCC2CC2)nc2cc(-c3ccccc3)sc12	/	/	/	/	-1	/	/
Cn1nnnc1SCC(=O)Nc1ncc(Cl)cc1Cl	-1	1	i	i	-3	-5	/
O=C(CSc1nc2ccccc2c(=O)n1-c1ccccc1)N1CCc2ccccc2C1	-2	4	i	i	84*	21	75*
CCOC(=O)c1ccc(NC(=O)CCc2nc(-c3cccc(C)c3)no2)cc1	9	-2	i	i	85*	3	91*
O=C(Nc1nc2c(s1)CCCC2)c1nn(Cc2ccccc2)c(=O)c2ccccc12	2	-1	i	i	59*	-2	-5	MPTP swell DR=>100;MPTP cs DR=>80
SMILES	NR3A LBD binder	CRFBP-R2 agonist	ANO1 block	ANO1 activ	MPTP block	CRFBP-R2 block	Rh123 counter	others
S=C(NCc1cccnc1)Nc1ccc(Oc2ccc(Cl)cc2)cc1	5	1	i	i	80*	8	66*
CC(=O)c1ccc(N2CCN(c3ccccc3O)CC2)c([N+](=O)[O-])c1	0	0	i	i	85*	9	81*
O=C(N/N=C(\c1ccccc1)c1cccnc1)c1cc(O)ccc1O	/	/	i	/	/	/	/
Cc1cc(-c2ccc(C)c(S(=O)(=O)NCCCN3CCN(c4ccccc4F)CC3)c2)on1	-9	0	i	i	72*	-13	85*
Cc1c(C(c2cccc([N+](=O)[O-])c2O)c2c(C)n(C)n(-c3ccccc3)c2=O)c(=O)n(-c2ccccc2)n1C	3	-3	i	i	-4	-3	/
CCN(CC)CCNC(=O)c1ccc(NC(=O)c2cc(S(=O)(=O)N3CCCCC3)ccc2N2CCOCC2)cc1	0	-1	/	i	1	2	/
CCC(C)c1ccc(C(C)NC(=S)NCc2ccc(F)cc2)cc1 (stereo unspecified)	13*	16	i	i	60*	-17	94*
O=S(=O)(c1ccc(-c2ccon2)s1)N1CCN(CCN2CCOCC2)CC1	2	9	i	i	-1	-8	/
Cc1ccc(Sc2ccc(NC(=O)CCl)cc2)cc1C	-5	-1	i	i	52*	16	21*
COc1cc2cc(CCOC(=O)c3ccc(C(F)(F)F)cc3)oc(=O)c2cc1OC	1	1	/	i	-1	5	/
N/C(=N\OC(=O)c1ccc([N+](=O)[O-])cc1)c1ccc(Br)cc1	-4	-1	i	i	-1	5	/
Cc1oc2c(c(C)cc3oc(=O)c(CC(=O)NCCCN4CCCC4=O)c(C)c32)c1C	-2	0	i	i	0	6	/
COc1cc(OC)cc(C(=O)NCC(C)NC(=O)c2cc(OC)cc(OC)c2)c1 (stereo unspecified)	-1	0	i	i	2	-5	/
O=C(CN1C(=O)C(c2ccc(F)cc2)=NC12CCCC2)Nc1ccc(F)cc1	-4	1	i	i	60*	1	53*
O=C(NCc1ccccn1)C(=O)NCC1OCCN1S(=O)(=O)c1ccc([N+](=O)[O-])cc1 (stereo unspecified)	-1	-1	i	i	0	-1	/
S=C(NCc1ccccc1)Nc1ccc(Oc2ccccc2)cc1	12*	0	i	i	86*	11	87*
CCCCCCCCC[n+]1cccc2c3ccccc3ccc21	-1	1	100*	i	89*	-7	117*
